# Assay results as given in PubChem BioAssay AID463173 (ICCB-Longwood Screening Facility, Harvard Medical School, 2010).
# Screen size: about 52,000 compounds; about 4,300 (8.3%) were called active. Rule as the data show it: active = survival mostly below about 52% (no sharp cut-off); inactive = mostly above about 56%. The list comes from a sample in which actives are over-represented; it also holds similar structures and randomly drawn compounds.
# Test system: DeltatarO mutant
# Experiment: growth inhibition of S. aureus wild type versus tarO mutant, primary screen, teichoic acid synthesis inhibitors, RN4220, OD600 (AID 463173)
# Settings: OD600, 18 h, hits give low values, screened at 18.75 µg/mL (by protocol)
row,Structure (SMILES),survival
1,Cc1cc2n(n1)CCCN2C(=O)Nc1cccc(C)c1C,73% (inactive)
2,CC(=O)c1cccc(S(=O)(=O)NCCc2csc3nc(-c4ccc(F)cc4)nn23)c1,88% (inactive)
3,COc1ccc(-c2cn3c(n2)sc2cc(C(=O)NCCCN4CCCCCC4)ccc23)cc1,64% (inactive)
4,Cc1cc(C)c(NC(=O)CN(c2ccccc2)S(=O)(=O)N(C)C)c(C)c1,66% (inactive)
5,CCOC(=O)c1cnc2c(C)c(Cl)ccc2c1NCCc1ccccc1,-3% (active)
6,COc1ccccc1N1CCN(C(=O)C2CCCN(S(=O)(=O)c3ccc4c(c3)CCCN4C(C)=O)C2)CC1 (stereo not given),88% (inactive)
7,O=C(NCCCN1CCN(c2ccccc2F)CC1)c1cc2c(s1)-c1ccccc1OC2,11% (active)
8,COc1ccc(NC(=O)C2CCN(C3=NS(=O)(=O)C(c4ccc(C)c(C)c4)=C3C)CC2)c(OC)c1,91% (inactive)
9,O=C(c1[nH]c2ccccc2c1Sc1ccc(Cl)cc1)N1CCCCC1,11% (active)
10,COc1ccc(CNC(=O)CCc2c(C)nn(-c3ccc(N4CCCCC4)nn3)c2C)cc1,75% (inactive)
11,COc1cc(NC(=O)N2CCC(CN3CCCC3)CC2)cc(OC)c1OC,79% (inactive)
12,COC(=O)c1cc(NC(=O)c2sc3ncn(Cc4cccc(F)c4)c(=O)c3c2C)cc(C(=O)OC)c1,92% (inactive)
13,CCCN(CCC)c1nc(-c2ccccc2F)nc2ccccc12,4% (active)
14,Fc1cccc(CSc2ccc(-c3cccs3)nn2)c1,94% (inactive)
15,COc1ccc(OC)c(CCNC(=O)CCCn2c(=O)c3cccn3c3ccc(F)cc32)c1,88% (inactive)
16,COc1cccc(C2C(C(=O)Nc3ccccc3OC)=C(C)Nc3nc4ccccc4n32)c1 (stereo not given),51% (inactive)
17,CCOc1ccccc1N1CC(c2nc3ccccc3n2CCOc2ccc(C(C)(C)C)cc2)CC1=O (stereo not given),62% (inactive)
18,COc1ccc(Cl)cc1NC(=O)c1cc2ccccn2n1,124% (inactive)
19,COC(=O)c1c(NC(=O)CCCOc2ccc(C(C)(C)C)cc2)sc2c1CCC(C)C2 (stereo not given),28% (active)
20,O=C(Oc1c(Cl)cc(Cl)c2cccnc12)N1CCCCCC1,112% (inactive)
21,CC(C)(C)C(=O)Nc1ccc(-c2nc3ccc(NC(=O)C(C)(C)C)cc3[nH]2)cc1,105% (inactive)
22,Cc1[nH]c2ccc(CNS(=O)(=O)c3ccc(S(=O)(=O)N4CCOCC4)cc3)cc2c1C,91% (inactive)
23,Cc1cc(C)c2c(=O)cc(C(=O)Nc3sc4c(c3C#N)CCCC4)oc2c1,12% (active)
24,CCN(c1ccc(OC)cc1)S(=O)(=O)c1nnc(NC(=O)c2ccccc2C)s1,37% (active)
25,O=C1CN(C(=O)Cc2ccccc2)C(c2ccc(F)cc2)c2cc(Br)ccc2N1 (stereo not given),61% (inactive)

row,Structure (SMILES),survival
1,COc1cccc(C2C=C(c3ccc(C)c(C)c3)Nc3nnnn32)c1OC (stereo not given),72% (inactive)
2,Cc1ccc(C(c2nnnn2C2CCCC2)N2CCc3ccccc32)cc1 (stereo not given),100% (inactive)
3,Cc1ccc(Nc2c(-c3cccs3)nc3nc(C)cc(C)n23)cc1,15% (active)
4,CCc1nnc2c(Nc3cccc(C(C)=O)c3)nc3ccccc3n12,92% (inactive)
5,O=C1CS/C(=N/c2nc(-c3ccccc3)cs2)N1,83% (inactive)
6,O=C(Nc1c(C(=O)Nc2ccc(F)cc2)oc2ccccc12)c1cc2ccccc2o1,47% (active)
7,COc1ccc(CNc2nc3c(c(=O)n(C)c(=O)n3C)n2Cc2ccccc2Cl)cc1,65% (inactive)
8,CCOC(=O)CSc1nnc2n(-c3ccccc3)c(=O)c3c4c(sc3n12)CC(C(C)(C)C)CC4 (stereo not given),46% (active)
9,Cc1ccc(CN2C(=O)C(O)(CC(=O)c3ccc(C)cc3)c3ccccc32)cc1 (stereo not given),65% (inactive)
10,O=C(c1ccc2c(c1)N(Cc1ccc(Cl)cc1)C(=O)c1ccccc1S2(=O)=O)N1CCc2ccccc21,120% (inactive)
11,COc1ccccc1OCC(=O)NCC(c1ccc(Cl)cc1)N1CCCCC1 (stereo not given),61% (inactive)
12,COCCCNc1oc(-c2ccc(COc3ccccc3C)o2)nc1C#N,43% (active)
13,Cn1nnnc1SCCNCc1ccc(OCc2ccc(Cl)cc2)cc1,68% (inactive)
14,CCOc1ccc(-c2cc(C(=O)NCc3ccc(OC)cc3)c3c(-c4ccc(F)cc4)[nH]nc3n2)cc1,77% (inactive)
15,CCOc1ccc(-c2nnc(SCC(=O)NC3CCCC3)nc2-c2ccc(OCC)c(OC)c2)cc1OC,71% (inactive)
16,CCN1C(C(=O)c2ccccc2)=C(OC(=O)C(C)C)c2ccccc2S1(=O)=O,67% (inactive)
17,CC1(C)OC(=O)C(=C2CCCCCN2)C(=O)O1,99% (inactive)
18,CCOc1ccc2oc(=O)cc(CN3CCN(c4ccc(OC)cc4)CC3)c2c1,73% (inactive)
19,CCN(CC)CCCNc1cc(-c2ccccc2)nc(C)n1,65% (inactive)
20,O=C(Cn1ncc2c3ccccc3n(Cc3ccccc3F)c2c1=O)NCc1ccccc1Cl,78% (inactive)
21,COC(=O)c1ccccc1NC(=O)c1oc2ccc3c(c2c1C)C(=O)CC(C)(C)O3,80% (inactive)
22,Cc1ccccc1Nc1c(-c2ccncc2)nc2ccc(Cl)cn12,118% (inactive)
23,COCCNC(=O)C1CCN(Cc2cc3ccccc3n2Cc2ccc(C)cc2)CC1,99% (inactive)
24,Nc1c(C(=O)NCc2ccc(Cl)cc2Cl)nnn1Cc1ccc(Br)cc1,45% (active)
25,Cc1cccc2c(=O)c(N)c[nH]c12,105% (inactive)

row,Structure (SMILES),survival
1,Cc1ccc(-n2nc3c(=O)n(C(C)C(=O)NCc4ccco4)nc(C)c3c2C)cc1 (stereo not given),47% (active)
2,CCn1c(SCC(N)=O)nc2ccccc2c1=O,102% (inactive)
3,CC(NC(=O)Cn1c(=O)oc2cc(S(=O)(=O)N3CCCCCC3)ccc21)c1ccccc1 (stereo not given),82% (inactive)
4,CCCCn1cc2c(c1-c1ccccc1Br)c(=O)n(C)c(=O)n2C,76% (inactive)
5,CCN(CC)CCNC(=O)c1c2c(nc3ccccc13)C(=O)N(C1CCCCC1)C2,94% (inactive)
6,CCc1ccc(S(=O)(=O)c2nnn3c2nc(NCc2ccccc2)c2cc(Cl)ccc23)cc1,86% (inactive)
7,O=C(Cc1ccccc1)NC1CCN(S(=O)(=O)c2cccc(F)c2)CC1,80% (inactive)
8,Cc1ccc(S(=O)(=O)NCCc2nnc3ccc(SCC(=O)Nc4ccc(F)cc4F)nn23)cc1,88% (inactive)
9,CCN(CCCNC(=O)c1cc2c(Cl)nc3ccccc3c2s1)Cc1ccccc1,94% (inactive)
10,CCCN(C(=O)c1cc2c(=O)oc3ccccc3c2s1)c1ccccc1C,54% (inactive)
11,Cc1sc2c(c1C)c(=O)n(CCc1ccccc1)c(=O)n2Cc1ccc(F)cc1,52% (inactive)
12,Cc1ccc2c(=O)cc(C(=O)Nc3ccc(S(=O)(=O)N4CCCCC4)cc3)oc2c1C,90% (inactive)
13,Cc1ccc(C)c(N2CCN(c3nc4ccc(Cl)cc4n4cnnc34)CC2)c1,89% (inactive)
14,CCC(C(=O)Nc1cc(-c2nc3cccnc3s2)ccc1C)c1ccccc1 (stereo not given),37% (active)
15,Cc1c(CN2CCOCC2)c(=O)n(-c2ccccc2)n1C,87% (inactive)
16,CCOC(=O)c1ccccc1NC(=O)CN1C(=O)CC(c2ccccc2)Sc2ccccc21 (stereo not given),92% (inactive)
17,COc1cccc(NC(=O)CCN2CCN(CCO)CC2)c1,158% (inactive)
18,COC(=O)CSc1nc2sc3c(c2c(=O)n1-c1ccccc1C)CC(C)(C)OC3,73% (inactive)
19,Cc1cccc(-c2noc(CN(C3CCCCC3)S(=O)(=O)c3ccc(F)cc3)n2)c1,71% (inactive)
20,CCOc1ccc(NS(=O)(=O)c2ccc3[nH]cc(C(=O)NCc4ccccc4)c(=O)c3c2)cc1,79% (inactive)
21,Cc1ccccc1CNC(=O)c1cc2cc(S(=O)(=O)N3CCCCC3)ccc2n1C,102% (inactive)
22,Cc1ccsc1CN(C(=O)COc1ccc(Br)cc1)C1CCS(=O)(=O)C1 (stereo not given),73% (inactive)
23,Cc1nc2ccn(Cc3cccnc3)c(=O)c2cc1C(=O)N1CCN(c2ccccc2)CC1,105% (inactive)
24,CCOC(=O)c1ccc(NC(=O)c2nn(C)c3c2COc2ccccc2-3)cc1,106% (inactive)
25,CCC(Oc1ccccc1)C(=O)Nc1ccc(OCc2cc(=O)n3ccc(C)cc3n2)cc1 (stereo not given),91% (inactive)

row,Structure (SMILES),survival
1,CC1CCN(c2nc3ccc(C(=O)NCc4ccccc4)cc3s2)CC1,77% (inactive)
2,O=C(CSC1=NC2CCCCC2N1)N1CCOCC1 (stereo not given),83% (inactive)
3,O=C(NCCc1ccccc1)c1ccc2nc(CCc3ccccc3)oc2c1,32% (active)
4,CC1CCCN(c2csc3ccccc3c2=O)C1 (stereo not given),69% (inactive)
5,O=C(Nc1c(-c2ccccc2)nc2ccccn12)c1ccc(Br)cc1,31% (active)
6,N#Cc1cn(CC(=O)NCc2ccccc2)c2ccccc12,87% (inactive)
7,CCOc1ccccc1N1CC(c2nc3ccccc3n2CCCOc2ccc(OC)cc2)CC1=O (stereo not given),78% (inactive)
8,COc1ccc(-c2noc(-c3ccc(NCC4CCCO4)c([N+](=O)[O-])c3)n2)cc1OC (stereo not given),54% (inactive)
9,COc1ccc(-c2n[nH]c3c2C(c2ccc(O)cc2)N(c2ccc(Br)cc2)C3=O)cc1 (stereo not given),-3% (active)
10,Cc1ccc(-c2cn3c(n2)sc2cc(C(=O)N4CCCCC4)ccc23)cc1,79% (inactive)
11,O=C(NCc1ccc(Cl)cc1)c1ccc2c(c1)NC(=O)C(CS(=O)(=O)Cc1ccccc1Cl)N2 (stereo not given),94% (inactive)
12,CCC(C(=O)NC1CCCC1)N(C(=O)Cn1nnc(-c2ccc(C)cc2)n1)c1ccc2c(c1)OCCO2 (stereo not given),90% (inactive)
13,CN(c1ccc(Cl)cc1)S(=O)(=O)c1nnc(NC(=O)c2ccco2)s1,62% (inactive)
14,Cc1cc(C)cc(NC(=O)CCCn2c3ccccc3c(=O)c3ccccc32)c1,42% (active)
15,COc1cc(C(=O)Nc2ccc(Cl)c(-c3nc4ncccc4o3)c2)cc(OC)c1OC,123% (inactive)
16,CCCn1c(C(=O)OC)cc2c1ccn2C,78% (inactive)
17,COCCNC(=O)CSc1nc(-c2ccccc2)[nH]c1-c1ccc(OC)cc1,80% (inactive)
18,CCOc1ccccc1NC(=O)C(CC)n1c(C(=O)OC)cc2occc21 (stereo not given),-4% (active)
19,Cc1cccc(N2CCN(C(=O)c3cn(C4CCCCC4)c(=O)c4c3c3ccccc3n4C)CC2)c1C,115% (inactive)
20,Cc1ccc(OCCn2c(CCNC(=O)C3CCCCC3)nc3ccccc32)cc1,61% (inactive)
21,COc1ccc(N2CCN(C(=O)c3cc4cc5ccc(Cl)cc5nc4o3)CC2)cc1,86% (inactive)
22,COc1ccc2oc(=O)cc(CN3CCN(C(=O)c4ccccc4F)CC3)c2c1,36% (active)
23,COc1ccc(Nc2ncnc3c2cnn3-c2ccc(C)cc2)cc1Cl,128% (inactive)
24,COC(=O)c1ccccc1NC(=O)c1ccc(COc2cc(C)cc(C)c2)o1,40% (inactive)
25,CCCCN(CCCC)C1=C(C(=O)c2ccccc2)N(C)S(=O)(=O)c2ccccc21,72% (inactive)
